Shown are actives, neighbours in structure and some others; about 2.5% of the full set was active somewhere.
CHT block – inhibits the human high affinity choline transporter | actives 0.86% (n = 310,000) | CHT-expressing cells, membrane potential dye, choline response; active compounds read low | B-score at 10 µM | Q9GZV3;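 active = B-score over 3 SD under the library average, and starting fluorescence ratio not unusually high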;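 note: choline stimulus applied at its EC90 after an EC20 pre-addition; B-score computed on integrated fluorescence ratio after choline addition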
Target sequence (Q9GZV3 whole entry, looked up): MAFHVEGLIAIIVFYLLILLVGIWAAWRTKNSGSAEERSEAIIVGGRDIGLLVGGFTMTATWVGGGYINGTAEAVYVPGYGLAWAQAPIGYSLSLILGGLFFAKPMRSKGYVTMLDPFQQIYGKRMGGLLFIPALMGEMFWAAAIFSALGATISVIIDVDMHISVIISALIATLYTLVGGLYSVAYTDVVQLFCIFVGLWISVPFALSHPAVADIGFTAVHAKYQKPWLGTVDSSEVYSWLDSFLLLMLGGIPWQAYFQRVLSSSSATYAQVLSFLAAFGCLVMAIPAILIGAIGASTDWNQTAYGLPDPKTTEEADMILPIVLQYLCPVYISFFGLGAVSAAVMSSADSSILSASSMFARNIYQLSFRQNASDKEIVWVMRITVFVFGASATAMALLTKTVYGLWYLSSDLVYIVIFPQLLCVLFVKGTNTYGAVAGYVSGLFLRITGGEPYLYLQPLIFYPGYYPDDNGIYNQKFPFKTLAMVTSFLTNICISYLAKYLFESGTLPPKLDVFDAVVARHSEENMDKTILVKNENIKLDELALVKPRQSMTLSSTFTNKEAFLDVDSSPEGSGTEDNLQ
TMEM16A act – activates or potentiates the mouse TMEM16A chloride channel; Q8BHY3; HEK293 TMEM16A/YFP-H148Q/I152L, iodide quench fluorescence; active compounds read low; B-score at 10 µM; actives 0.3% (n = 340,000);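 active = fluorescence-ratio B-score plate-corrected deviation score at least 3 library SD below zero, with starting fluorescence score within 5 deviations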;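 note: channel opened by trigger with iodide after compound preincubation; score built on the fluorescence ratio of max minus min over baseline; more negative score means more quench and so TMEM16A activation or potentiation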
PKA-R2B act – PKA-R2B complex activation. PKA-R2B holoenzyme dissociation, Cy5-IP20 fluorescence polarization; R2B truncated from residue 108, S112A mutant; 0% DMSO only, 100% 113 µM cGMP. P22694+P31323. actives 0.079% (n = 340,000). activation, % at 11.4 µM;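 active = activation above a cutoff set at the mean over all compounds plus 3 SD, cut at about 18% in these data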;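 note: higher means more holoenzyme dissociation and a rise in polarization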
CHT PAM – allosterically activates the human high affinity choline transporter; actives 0.49% (n = 310,000); B-score at 10 µM; AID 488977; Q9GZV3; CHT-expressing cells, membrane potential dye, choline EC20; active compounds read high; LV-AA mutant CHT in HEK293 cells;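 active = initial fluorescence not abnormally high and integrated response B-score, plate-corrected, over 3 SD above library mean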
PKA-R1A activ – PKA-R1A complex activation. P00514+P68181. PKA-R1A dissociation, Cy5-IP20 fluorescence polarization; scaled: DMSO 0%, 113 µM cGMP 100%. activation, % at 11.4 µM. actives 0.083% (n = 340,000);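 active = percent activation above the mean of all tested compounds plus 3 SD, cut at about 19% in these data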;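 note: higher means more PKAc released from R1A so a rise in polarization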
ANO1 block – mouse TMEM16A channel inhibition, primary screen; actives 1.2% (n = 310,000); normalized B-score (activity score, 25-100; higher = stronger inhibition) at 10 µM; Q8BHY3; HEK293 TMEM16A/YFP iodide influx fluorescence, ionomycin;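 active = ratio plate-corrected score three or more library SD toward inhibition, starting fluorescence score within five deviations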;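 note: score derived from kinetic fluorescence span divided by baseline fluorescence per well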
CHT act confirm – confirmation of human choline transporter (CHT) activators; CHT-expressing cells, membrane potential dye fluorescence (FDSS); % of choline EC20–EC90 response window; HEK293 expressing CHT LV-AA mutant; choline added at its EC20; shares compounds with CHT PAM; activation, % at 10 µM; actives 91% (n = 2,500);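 active = primary screen active, with duplicate mean activation above negative control mean plus 3 SD, cut at about 11% in these data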
HEK293 MP dye – counter-screen for CHT activators: effect in parental HEK293 cells; ratio readout change at 10 µM, hits read low; actives 62% (n = 2,500); membrane potential dye fluorescence (FDSS); measured after EC20 choline addition; shares compounds with CHT PAM;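 active = duplicate-averaged ratio beyond 3 SD from buffer wells, up or down, though filed actives are nearly all decreases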
Starred values were filed as active, the others as inactive; i = inactive; nt = not tested or not shown.

SMILES	CHT block	TMEM16A act	PKA-R2B act	CHT PAM	PKA-R1A activ	ANO1 block	CHT act confirm	HEK293 MP dye
CN(Cc1ccccc1)C(=O)COC(=O)c1ccccc1NS(=O)(=O)c1cccc(N)c1	i	i	-17	i	-2	i	nt	nt
O=C1C(C2=NC(c3ccccn3)C3C(=O)N(c4ccccc4)C(=O)C23)=C(O)c2ccccc21 (configuration not stated)	i	i	0	i	0	i	nt	nt
CCN(c1ccccc1)S(=O)(=O)c1ccc(OC)c(NC(=O)CCc2nc3ccccc3c(=O)[nH]2)c1	i	i	2	i	-1	i	nt	nt
Cc1cc(N2CCN(S(=O)(=O)c3ccccc3)CC2)c2ccccc2n1	i	i	1	10*	3	i	53*	-73*
COCC(=O)N(C)c1nnc(-c2cnc(C)cn2)s1	i	i	-9	6.4*	-10	i	59*	-55*
O=C(Nc1nc(-c2cc(Cl)sc2Cl)cs1)c1cccs1	i	i	-10	i	-5	i	nt	nt
COc1cc(OC)cc(-c2c(-c3cccs3)c3cc(-c4ccc(OCc5ccccc5)cc4)ccc3n2C)c1	nt	i	-10	nt	-4	nt	nt	nt
O=C(COC(=O)c1cc([N+](=O)[O-])ccc1N1CCOCC1)Nc1ccc(Cl)cn1	i	i	-7	6.8*	-1	i	20*	i
O=C(NCC(c1ccco1)N1CCCC1)c1cccc(S(=O)(=O)N2CCc3ccccc32)c1 (configuration not stated)	nt	nt	5	nt	7	nt	nt	nt
COc1cc(OC)c2ccc(=O)oc2c1C(CC(=O)N1CCN(c2ccccc2)CC1)c1ccc2c(c1)OCO2 (configuration not stated)	i	i	-14	i	-8	i	33*	i
O=[N+]([O-])c1cccnc1SCc1c(F)cccc1Cl	i	i	3	i	7	i	nt	nt
CC(=O)c1ccc(NC(=S)NC(=O)Cc2ccc(Cl)cc2)cc1	i	i	-5	i	-8	i	nt	nt
COc1ccc(C(=O)c2c3ccc(C(F)(F)F)cc3[n+]([O-])n2CCCC(N)=O)cc1	i	i	5	i	-2	i	nt	nt
CSc1nc2ccc(NS(=O)(=O)c3c(Cl)cccc3Cl)cc2s1	i	i	1	i	-5	i	nt	nt
CCOc1cc(N2CCOCC2)c(OCC)cc1NC(=O)CSc1nnc(N)s1	nt	i	1	nt	3	nt	nt	nt
CCS(=O)(=O)c1ncc(Cl)c(C(=O)Nc2ccc(S(=O)(=O)N3CCCC(C)C3)cc2)n1 (configuration not stated)	i	i	-5	i	4	i	nt	nt
CCOC(=O)c1c(CNc2ccncc2)n(C)c2cc(Br)c(O)cc12	i	i	6	11*	-9	i	52*	-51*
CCOC(=O)C1=C(C)S/C(=C\N(C)C)C1=O	i	i	4	11*	-5	i	61*	-54*
Cc1nc2ccccn2c1C(=O)N/N=C/c1cc(C)n(-c2ccc(Br)cc2)c1C	i	i	-6	i	7	i	18*	i
CCN(CCn1cccn1)C(=O)CCc1nnc(CCCc2ccccc2)o1	i	i	-6	i	-2	i	nt	nt
CCOc1cc2c(C#N)c(N3CCNCC3)nc(N)c2c(N)n1	i	i	0	6.5*	6	i	45*	-53*
O=C(c1cccc(Cl)c1)N1CCC(=O)N(C(COCc2ccccc2)Cc2ccccc2)CC1 (configuration not stated)	i	i	-18	6.3*	-7	i	29*	i
O=C(O)COc1ccc(/C=C/c2nc3ccc([N+](=O)[O-])cc3s2)cc1	i	i	-11	6.7*	-4	i	46*	-52*
OCC[C@H]1C[C@H](O)[C@@H](O)[C@]2(Cc3ccccc3CCO2)O1	i	i	2	i	-3	i	nt	nt
CCOC(=O)CSc1nc2c(sc(=S)n2-c2ccc(OCC)cc2)c(=O)[nH]1	i	i	2	i	-3	i	nt	nt
SMILES	CHT block	TMEM16A act	PKA-R2B act	CHT PAM	PKA-R1A activ	ANO1 block	CHT act confirm	HEK293 MP dye
CCn1cc(C2=NCCO2)c2ccccc21	i	i	1	9.4*	-11	i	43*	-44*
Cc1nnc(SCC(=O)NNC(=O)c2ccccc2)n1Cc1ccccc1	nt	i	-11	nt	-1	nt	nt	nt
Cc1ccc2c(c1)c(C)cc[n+]2Cc1ccccc1	i	i	-1	9.8*	3	i	42*	-71*
COC(=O)c1ccccc1NC(=O)CN1CCc2ccccc2C1	i	i	4	i	6	i	nt	nt
COc1ccc(N2CCN(S(=O)(=O)c3cc4c(cc3C)N(C(C)=O)CCO4)CC2)cc1	i	i	-5	i	-12	i	nt	nt
CC(C)N1CCc2c(sc(NC(=S)NC(=O)c3ccccc3)c2C#N)C1	i	i	-3	i	-6	i	nt	nt
C/C(Cn1nnc([N+](=O)[O-])n1)=N\NC(=O)c1ccc(O)cc1	i	i	4	i	6	i	nt	nt
Cc1ccc2ccc[n+](Cc3ccccc3)c2c1	i	i	2	7.9*	0	i	90*	-81*
COc1cccc(C(c2nnnn2Cc2ccco2)N2CCN(c3cccc(C)c3C)CC2)c1OC (configuration not stated)	i	i	-18	7.1*	8	i	20*	i
CCOC(=O)c1cncc(O)c1	i	i	0	i	-11	i	nt	nt
CN(C)CCNS(=O)(=O)c1ccc2c3c(cccc13)C(=O)N2	i	i	5	6.5*	4	i	74*	-86*
c1ccc(-c2ncc(CSc3nncn3-c3ccccc3)s2)cc1	i	i	4	i	-8	i	nt	nt
Cc1ccc(C(=O)c2cc([N+](=O)[O-])ccc2N2CCCCC2)cc1	i	i	1	i	-4	i	31*	i

High-throughput results deposited in PubChem BioAssay by several laboratories.
